# Reference: PubChem BioAssay AID956 (National Center for Advancing Translational Sciences (NCATS), 2007)
# The other results are listed elsewhere or left out. Where a call stands in place of a potency, no number is given. Records with an inconclusive call do not appear. Calls of active or inactive are those of the source. Calls follow the shape of the full dose curve.
# Molecular target: Amyloid-beta precursor protein (Homo sapiens) (UniProt P05067)
# Assay: Beta amyloid ThS binding assay
# Conditions: Abeta1-42 fibrillization, thioflavin S fluorescence, overnight 37 C
# Description: NIH Molecular Libraries Screening Centers Network [MLSCN] NIH Chemical Genomics Center [NCGC] MLSCN Grant: 1 X01 MH079825-01 Assay Provider: Jeffrey A. Kuret, Ohio State University NCGC Assay Overview: Alzheimer disease is characterized by the accumulation of proteinacious aggregates comprised of tau and beta-amyloid. The protein components of each lesion can be induced to form filaments under experimentally tractable times when incubated in vitro with anionic inducers such as alkyl sulfate detergents or fatty acids. […] Here we describe the in vitro fibrillization of beta-amyloid 1-42 (Abeta1-42). Abeta1-42 proteins were induced to form filaments by incubation overnight at 37 C in the presence of arachidonic acid. […] Small molecules capable of ThS displacement or antagonizing fibrillization result in a decrease in ThS fluorescence, allowing determination of binding affinities for molecules screened.
# NCGC Assay Protocol Summary Human Beta amyloid peptide 1-42 (American Peptide Co., Sunnyvale, CA) was resuspended in hexafluoroisopropanol (by vortexing in a glass vial) to a final concentration of 1 mM. […] Fluorescence (ex = 440 nm; em = 485 nm) was measured after brief shaking (10 s) in a FlexStation plate reader (Molecular Devices, Sunnyvale, CA) operated at sensitivity 10, automatic PMT. […]
# Chain of Amyloid-beta precursor protein (Homo sapiens) (P05067 whole entry, looked up): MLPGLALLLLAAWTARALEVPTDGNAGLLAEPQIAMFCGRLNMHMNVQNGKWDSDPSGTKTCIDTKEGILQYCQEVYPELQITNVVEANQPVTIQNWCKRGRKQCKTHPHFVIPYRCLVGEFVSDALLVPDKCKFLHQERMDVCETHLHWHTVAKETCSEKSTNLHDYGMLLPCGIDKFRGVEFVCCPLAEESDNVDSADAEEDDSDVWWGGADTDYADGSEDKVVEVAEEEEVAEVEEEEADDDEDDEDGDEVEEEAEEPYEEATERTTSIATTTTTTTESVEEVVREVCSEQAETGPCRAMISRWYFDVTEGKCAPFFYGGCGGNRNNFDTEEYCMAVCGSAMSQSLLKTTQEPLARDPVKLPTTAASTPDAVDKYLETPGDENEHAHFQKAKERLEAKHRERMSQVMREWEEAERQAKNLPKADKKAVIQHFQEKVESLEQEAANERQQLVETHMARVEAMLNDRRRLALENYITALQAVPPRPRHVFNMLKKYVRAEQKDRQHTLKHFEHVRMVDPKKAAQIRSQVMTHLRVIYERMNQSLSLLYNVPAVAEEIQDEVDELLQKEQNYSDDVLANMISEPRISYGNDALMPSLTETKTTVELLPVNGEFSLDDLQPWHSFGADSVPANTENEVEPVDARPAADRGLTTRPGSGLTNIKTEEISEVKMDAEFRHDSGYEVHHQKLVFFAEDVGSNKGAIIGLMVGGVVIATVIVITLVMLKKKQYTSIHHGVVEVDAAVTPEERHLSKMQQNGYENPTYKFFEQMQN
SMILES,outcome,Potency
O=C(CCCCn1c(=O)[nH]c2ccccc2c1=O)NCc1ccc2c(c1)OCO2,inactive,–
Oc1ccc(O)c2c(O)cccc12,–,4.52 µM (active)
